The record followed here is PubChem BioAssay (NCATS).

One test deals with C33A. In words: Primary qHTS to identify gynecologic anti-cancer compounds using libraries of approved drugs and bioactive compounds (AID 1345084). Further: nearly all actives have a fitted effect of over 55% in size. The conditions noted are these: Gynecologic cancer cell panel viability, ATPlite luminescence, 48 h; series mostly up to 57.5 µM. The method, boiled down: (§1)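 48 h compound exposure at 37 C, 5% CO2; five-point qHTS. ATPlite luminescence readout of cell ATP.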

The test system of the next test is CAOV3. Described as above. As to conditions: Gynecologic cancer cell panel viability, ATPlite luminescence, 48 h; series mostly up to 57.5 µM. The method, boiled down: as §1
In general terms: Cellular ATP, detected with luciferase, serves as a proxy for viable cell number.

For another test, the system named is CASKI. Described as above. The conditions noted are these: Gynecologic cancer cell panel viability, ATPlite luminescence, 48 h; series mostly up to 57.5 µM. The method, boiled down:
as §1

The next test deals with Es-2. The test is described as above. As to conditions: Gynecologic cancer cell panel viability, ATPlite luminescence, 48 h; series mostly up to 57.5 µM. The method, boiled down:
as §1

Another test has as its system HeLa. The test is described as above. As to conditions: Gynecologic cancer cell panel viability, ATPlite luminescence, 48 h; series mostly up to 57.5 µM. The method, boiled down:
as §1

The subject of the next test is Hek293T. The description is as above. The conditions noted are these: Gynecologic cancer cell panel viability, ATPlite luminescence, 48 h, control line for the selectivity index; series mostly up to 57.5 µM. The method, boiled down:
as §1

A further test has as its system JEG-3. The test is described as above. The conditions noted are these: Gynecologic cancer cell panel viability, ATPlite luminescence, 48 h; series mostly up to 57.5 µM. The method, boiled down: as §1
A further test concerns OV90. Described as above. As to conditions: Gynecologic cancer cell panel viability, ATPlite luminescence, 48 h; series mostly up to 57.5 µM. The method, boiled down:
as §1

The test system of another test is PA-1. Described as above. As to conditions: Gynecologic cancer cell panel viability, ATPlite luminescence, 48 h; series mostly up to 57.5 µM. The method, boiled down:
as §1

The test system of a further test is SKOV3. The test is described as above. The conditions noted are these: Gynecologic cancer cell panel viability, ATPlite luminescence, 48 h; series mostly up to 57.5 µM. The method, boiled down: as §1
In the next test the test system is Tov-21-G. Described as above. The conditions noted are these: Gynecologic cancer cell panel viability, ATPlite luminescence, 48 h; series mostly up to 57.5 µM. The method, boiled down:
as §1

A further test concerns Tov112D. The test is described as above. The conditions noted are these: Gynecologic cancer cell panel viability, ATPlite luminescence, 48 h; series mostly up to 57.5 µM. The method, boiled down: as §1
The nature of test [1]: Drug repurposing screens with cells derived from glioblastoma tumor samples (AID 1345199). Further: nearly all actives have a fitted effect of over 40% in size. Further: potency means the concentration at half of the fitted maximal effect. The conditions noted are these: GBM patient neurospheres viability, ATP luminescence, 48 h. The method, boiled down:
(§2)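 Four patient lines of CD133+ GBM neurospheres were screened at several concentrations; hits were retested in those lines plus three slower-growing GBM lines, using 48-hour treatment and ATP-based viability.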

The next test concerns astro. The test is described as above. The conditions noted are these: viability, ATP luminescence, 48 h; series mostly up to 45.9 µM. The method, boiled down: as §2

Structures are written as SMILES. Records with an inconclusive call do not appear. Values without a mark were called inactive. Active and inactive are the calls of the source. The call rests on the fitted dose curve; in most records, active means well fitted curve in the direction sought with a large enough effect; inconclusive means small, poorly fitted or top-dose-only effect, or another doubt; inactive means no such curve, though single readings can be large; an effect the other way counts as inactive or inconclusive. Where a SMILES comes first, the peptide text is derived from it. [ ]: non-standard residue; d: D form. The star is where a group is joined. AFC = O=c1cc(C(F)(F)F)c2ccc(N*)cc2o1; PhLac = O=C(O)[CH](O)Cc1ccccc1; NMeV = CN[CH](C(=O)O)C(C)C
On the % scale 0 is the no-effect control and ±100 the full control effect.

On to `C=C1C(=O)O[C@H]2[C@H]1[C@@H](OC(=O)C(C)CO)C[C@@]1(C)[C@H](O)CCC(=O)[C@H]21` (some centres not stated), for which the Potency result in the test on C33A, in the test with CAOV3, in the test on CASKI, with Es-2, with HeLa and in the test on Hek293T was “inactive” each time. Besides, the Potency entry with JEG-3, in the test with OV90, in the test on PA-1, with SKOV3, in the test with Tov-21-G and in the test with Tov112D was “inactive” in each case.

Consider `CC(C)C(C(=O)N1CCCC1C(=O)O)N(C)C(=O)C(O)Cc1ccccc1` (configuration not stated) (H-[PhLac]-[NMeV]-Pro-OH; configuration not given here), for which the Potency result in the test with C33A, in the test with CAOV3, with CASKI, in the test on Es-2, in the test on HeLa and with Hek293T was “inactive” in each case. In addition, the Potency entry in the test on JEG-3, with OV90, in the test on PA-1, in the test with SKOV3, in the test on Tov-21-G and with Tov112D was “inactive” throughout.

Turning to `C=C1CCC2C(C)(CO[C@@H]3O[C@H](CO)[C@@H](O)[C@H](O)[C@H]3O)C(O)CCC2(C)C1C(=O)CC1=CCOC1=O` (some centres not stated), the Potency result in the test with C33A, with CAOV3, with CASKI, in the test on Es-2, in the test on HeLa and with Hek293T was “inactive” throughout. Moreover, the Potency result with JEG-3, with OV90, with PA-1, in the test with SKOV3, in the test on Tov-21-G and in the test on Tov112D was “inactive” in each case.

`C[C@H](NCc1ccc(OCc2ccccc2F)cc1)C(N)=O`: the Potency result in the test on C33A, with CAOV3, in the test on CASKI, in the test with Es-2, with HeLa and in the test on Hek293T was “inactive” in each case. Moreover, the Potency result in the test with JEG-3, in the test on OV90, in the test with PA-1, with SKOV3, in the test with Tov-21-G and with Tov112D was “inactive” each time.

On to `CCC[C@@H]1C[C@@H](C(=O)N[C@H](C(C)Cl)[C@H]2O[C@H](SC)[C@H](O)[C@@H](O)[C@H]2O)N(C)C1` (some centres not stated), for which the Potency entry in the test on C33A, in the test with CAOV3, with CASKI, with Es-2, in the test on HeLa and in the test on Hek293T was “inactive” in each case. Besides, the Potency entry in the test with JEG-3, in the test on OV90, in the test with PA-1, with SKOV3, with Tov-21-G and in the test on Tov112D was “inactive” throughout.

`C=C[C@H]1[C@H](O[C@@H]2O[C@H](CO)[C@@H](O)[C@H](O)[C@H]2O)OC=C(C(=O)OC)[C@H]1C[C@@H]1N[C@H](C(=O)O)Cc2c1[nH]c1ccccc21`: the Potency entry in the test on C33A, in the test with CAOV3, with CASKI, in the test on Es-2, with HeLa and with Hek293T was “inactive” each time. Further, the Potency result in the test on JEG-3, with OV90, in the test with PA-1, with SKOV3, with Tov-21-G and in the test with Tov112D was “inactive” throughout.

Regarding `O=C1C[C@@H](c2ccc(O)cc2)Oc2cc(O)ccc21`, the Potency entry in the test with C33A, with CAOV3, in the test on CASKI, with Es-2, with HeLa and with Hek293T was “inactive” in each case. Further, the Potency entry with JEG-3, in the test on OV90, in the test on PA-1, in the test on SKOV3, in the test with Tov-21-G and in the test with Tov112D was “inactive” in each case.

On to `O=C(O)c1cc(O[C@@H]2O[C@H](CO[C@@H]3OC[C@@H](O)[C@H](O)[C@H]3O)[C@@H](O)[C@H](O)[C@H]2O)c2ccccc2c1O`, for which the Potency result in the test with C33A, in the test on CAOV3, with CASKI, in the test with Es-2, in the test with HeLa and with Hek293T was “inactive” each time. Moreover, the Potency result in the test on JEG-3, with OV90, in the test on PA-1, with SKOV3, in the test on Tov-21-G and in the test with Tov112D was “inactive” in each case.

In the case of `C(#Cc1cccc(CN2CCOCC2)c1)CCN1CCCCC1`, the Potency entry in the test on C33A, in the test on CAOV3, in the test with CASKI, in the test on Es-2, with HeLa and in the test with Hek293T was “inactive” each time. Moreover, the Potency entry in the test with JEG-3, in the test with OV90, in the test with PA-1, in the test with SKOV3, in the test with Tov-21-G and in the test on Tov112D was “inactive” in each case.

With `CC(=O)N[C@@H](CC(C)C)C(=O)N[C@@H](CCC(=O)O)C(=O)N[C@@H](CCC(=O)O)C(=O)N[C@@H](CC(=O)O)C(=O)Nc1ccc2c(C(F)(F)F)cc(=O)oc2c1` (Ac-LEED-{AFC}), the Potency result in the test on C33A, in the test on CAOV3, in the test on CASKI, with Es-2, in the test with HeLa and with Hek293T was “inactive” in each case. In addition, the Potency result with JEG-3, in the test with OV90, in the test with PA-1, with SKOV3, with Tov-21-G and with Tov112D was “inactive” in each case.

Take `OC[C@H]1O[C@@H](n2cnc3c2NC=NC[C@H]3O)C[C@@H]1O`: the activity, negative = cell killing was 2.62% in test [1] (at 45.9 µM (top of the series), tumour line B); -21% in test [1] (at 45.9 µM (top of the series), tumour line D); -9.89% in [1] (at 46 µM (top of the series), tumour line A); 8.32% in [1] (at 46.1 µM (top of the series), tumour line C). Besides, the Potency entry with astro is “inactive”.

Take `COc1ccc(C[C@H](N)C(=O)N[C@H]2[C@@H](O)[C@H](n3cnc4c(N(C)C)ncnc43)O[C@@H]2CO)cc1`: the Potency with astro was 3.16 µM (active).

Turning to `O=C(c1ccc(F)cc1)C1CCN(CCn2c(=O)nc3n(c2=O)CCCC3)CC1`, the Potency entry in the test with C33A, with CAOV3, with Es-2, in the test on HeLa, in the test with Hek293T and with JEG-3 was “inactive” throughout. In addition, the Potency result with OV90, in the test on PA-1, in the test with Tov-21-G and in the test on Tov112D was “inactive” throughout.

For the molecule `C[C@]1(O)CC[C@@H]2C(C(=O)O)=CO[C@@H](O[C@@H]3O[C@H](COC(=O)c4ccc(O)cc4)[C@@H](O)[C@H](O)[C@H]3O)[C@@H]21`, the Potency result in the test with C33A, in the test with CASKI, in the test on Es-2, in the test with HeLa, in the test on Hek293T and with JEG-3 was “inactive” in each case. Moreover, the Potency result with OV90, in the test with PA-1, in the test with SKOV3, with Tov-21-G and with Tov112D was “inactive” in each case.
